We go through 29 molecules from PubChem BioAssay AID623995 (National Center for Advancing Translational Sciences (NCATS), 2012).

The list shows a part of the results. Records with an inconclusive call do not appear. Active and inactive are the calls of the source. Calls come from the whole dose curve; as a rule, active = well fitted inhibition curve with a large enough effect; inconclusive = small, poorly fitted or top-dose-only effect; inactive = no such curve, though single readings can be large or run the other way.
Potency is the fitted concentration of half-maximal effect.

The target in this assay is Isocitrate dehydrogenase [NADP] cytoplasmic (Homo sapiens) (UniProt O75874). Briefly: qHTS for Inhibitors of mutant isocitrate dehydrogenase 1 (IDH1): Cherrypicks in WT IDH1. Note: nearly all actives have a fitted effect of over 55% in size. The following applies: WT IDH1 enzyme, NADPH diaphorase/resazurin fluorescence; series mostly up to 115 µM; activity change, negative = inhibition: at the top concentration. The text has this: Unbiased genomic sequencing for 22 glioma genomes found recurrent mutation of isocitrate dehydrogenase 1 (IDH1) on chromosome 2q33-a gene encoding the cytosolic isoform of IIDH1associated with the tricarboxylic acid cycle (TCA) that catalyzes the oxidative decarboxylation of isocitrate, yielding alpha-ketoglutarate and CO2 via NADP+ to NADPH conversion. Subsequent studies confirmed the recurrent IDH mutations in up to 70% of secondary gliomas and in 10% of AML cases. […] This in effect defines IDH1 as an oncogene, and provides an extraordinary opportunity to discover chemical probes against mutant IDH1 that may translate into much needed new therapies for glioma and AML patients. QHTS-compatible fluorescent, enzymatic assay was developed to identify inhibitors of the IDH1 mutant (AID 602179). To identify selectivity of the identified inhibitors, a secondary enzymatic assay against the WT IDH1 was also developed. Inhibition of the WT IDH1 leads to a decrease in the amount of NADPH relative to a DMSO control and a concomitant decrease in the fluorescence of the diaphorase/resazurin enzyme product resorufin at 590 nm. Compounds were screened as a concentration-titration series that ranged from 115 uM to 0.20 uM. NIH Molecular Libraries Probe Production Network [MLPCN] NIH Chemical Genomics Center [NCGC] MLSCN Grant: R03 DA032129 PI Name: Dr. Lenny Dang
Isocitrate dehydrogenase [NADP] cytoplasmic (Homo sapiens), sequence (O75874 whole entry, looked up, canonical isoform): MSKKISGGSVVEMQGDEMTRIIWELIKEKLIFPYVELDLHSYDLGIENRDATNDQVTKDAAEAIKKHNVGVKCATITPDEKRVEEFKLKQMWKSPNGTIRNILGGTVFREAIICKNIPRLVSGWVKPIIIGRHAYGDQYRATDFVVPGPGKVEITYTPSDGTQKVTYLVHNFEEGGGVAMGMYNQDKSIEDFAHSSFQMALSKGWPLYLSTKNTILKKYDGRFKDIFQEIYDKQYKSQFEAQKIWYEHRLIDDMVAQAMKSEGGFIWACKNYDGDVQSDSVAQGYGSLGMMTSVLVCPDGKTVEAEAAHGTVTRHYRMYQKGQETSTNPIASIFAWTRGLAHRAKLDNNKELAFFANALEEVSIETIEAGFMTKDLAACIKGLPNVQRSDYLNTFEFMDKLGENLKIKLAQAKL
Enzyme buffer was dispensed into black, solid 1536-well plates at 3 microL/well in 20 mM Tris buffer, pH 7.5, containing final concentrations of 10 mM MgCl2, 20 mM NaCl, 0.05% BSA, 2 mM b-ME and 0.65 nM WT IDH1. Then, 23 nL of compounds or DMSO were delivered to each well using a pin tool. The substrate and detection buffer (1 uL; 20 mM Tris buffer, pH 7.5, containing final concentrations of 10 mM MgCl2, 20 mM NaCl, 0.05% BSA, 0.06 mM NADP+, 0.53 uM diaphorase, 0.012 mM resazurin and 0.08 mM isocitrate) was added to start the enzymatic reaction. The fluorescence intensity was monitored in kinetic mode on a ViewLux plate reader at 598 nm for 10 minutes (Ex 525, EM 598, bodipy mirror, 0.5 sec exposure). The % Activity was determined from the corrected fluorescence values. As no specific WT IDH1 inhibitors have been identified in the literature, 1x (0.65 nM) and 0x WT IDH1 enzyme controls (untreated) were included to normalize % Activity of identified inhibitors; 0x enzyme values corresponded to 100% Activity (full inhibition), while 1x WT IDH1 enzyme values were used to normalize 0% Activity (no inhibition). Concentration-response curves were fitted to the signals arising from the resulting fluorescence. The concentration-response curves were then classified based on curve quality (r2), response magnitude and degree of measured activity, and compounds were subsequently categorized based on their curve class. […] Keywords: Isocitrate dehydrogenase, IDH1, IDH1 R132H, 2-HG, 2-hydroxyglutarate, AML, glioma, MLSMR, MLPCN, NIH Roadmap, qHTS, NCGC
Background: In qHTS, concentration-response curves come from the screen itself.
In the case of `CC(C)N(C(=O)CSc1nc(COc2ccccc2)nc2ccccc12)C(C)C`, the “activity change, negative = inhibition” value is -3.75% (inactive).
The same measure, in the same setting: with `N#CC1=C(N)C(C#N)(C#N)[C@H](c2ccsc2)[C@H]2COCC=C12` the figure was 130% (inactive); with `COc1ccc(C(C(=O)NC2CCCCC2)N(C(=O)c2snc(C(N)=O)c2N)c2ccccc2OC)cc1` (centres undefined), -5.01% (inactive); with `CCOC(=O)c1ccc(N2C(=O)c3n[nH]c(-c4ccco4)c3C2c2ccc(O)cc2)cc1` (centres undefined), -10.9% (inactive).
With `CCC(C)(C)NC(=O)C(c1cccn1C)N(Cc1ccc(C)cc1)C(=O)Cn1nnc2ccccc21` (centres undefined), the “activity change, negative = inhibition” value is 4.89% (inactive).
For the molecule `Cc1nc(-c2ccc(Cl)cc2)sc1C(=O)CBr`, the “activity change, negative = inhibition” value is 7.04% (inactive).
As to `CCCOc1ccc(C2c3c(-c4ccccc4O)n[nH]c3C(=O)N2Cc2cccnc2)cc1` (centres undefined), the “activity change, negative = inhibition” value is 2.01% (inactive).
As to `COc1cc2c(-c3ccc4c(c3)OCO4)c(-c3ccsc3)oc(=O)c2cc1OC`, the “activity change, negative = inhibition” value is 2.94% (inactive).
With `COc1ccc(/C=C2/SC(=O)N(CCCCCC(=O)Nc3ccccc3C(=O)O)C2=S)cc1`, the Potency was 79.4 µM (active).
On to `CC(C)(C)c1ccc(S(=O)(=O)Nc2ccc(O)c(Sc3nc4ccccc4s3)c2)cc1`, for which the “activity change, negative = inhibition” value was 11.2% (inactive).
Still for that read-out and setting: with `COc1ccc(C(CCN(Cc2ccc(OC)c(OC)c2)C(=O)CCl)c2ccccc2)cc1` (centres undefined) the figure was -5.8% (inactive); with `CCCNc1ncnc2c1c(-c1ccccc1)cn2-c1ccc(OCC)cc1`, -9.03% (inactive).
Same read-out and setting: with `CCCc1[nH]nc2c1C(c1ccc(OC)c(Cn3nc(C)c(Br)c3C)c1)C(C#N)=C(N)O2` (centres undefined) the figure was 15.8% (inactive); with `Cc1ccc(Nc2nc(CSc3nnc(-c4ccncc4)n3-c3ccccc3C)cs2)cc1`, -9.79% (inactive).
Same read-out and setting: with `C(=N/Nc1cc(N2CCOCC2)nc(N2CCOCC2)n1)/c1ccccc1` the figure was -2.88% (inactive).
With `COc1ccc(/C=N/Nc2cc(N3CCOCC3)nc(C)n2)c(OC)c1`, the “activity change, negative = inhibition” value was 3.66% (inactive).
With `Cc1cccc(N(C(=O)Cc2cccs2)C(C(=O)NC2CCCC2)c2ccsc2)c1` (centres undefined), the “activity change, negative = inhibition” value was -5.18% (inactive).
For the molecule `COc1cc(/C=C2/C(=O)ON=C2C)ccc1OCc1ccccc1F`, the “activity change, negative = inhibition” value was 4.5% (inactive).
As to `Cc1ccc2nc(N3C(=O)C(O)=C(C(=O)c4ccco4)C3c3cccc(O)c3)sc2c1` (centres undefined), the “activity change, negative = inhibition” value was -9.63% (inactive).
Still for that read-out and setting: with `CCCc1nc2c(c(=O)c3ccccc3n2C)c(=O)n1C1CCCCCC1` the figure was 1.92% (inactive); with `O=C1c2cccc3cccc(c23)C(=O)N1CCCCCc1n[nH]c(=S)o1`, 25.5% (inactive); with `CC(C)Nc1nc(N(c2ccccc2)c2ccccc2)nc(-n2ccnc2)n1`, -7.64% (inactive).
The same measure, in the same setting: with `COC(=O)c1cccc(N(C(=O)c2ccco2)C(C(=O)NC2CCCC2)c2ccco2)c1` (centres undefined) the figure was 4.88% (inactive).
On the same count and under the same terms, for `CCOC(=O)c1oc2c(CN3CCN(CCO)CC3)c(O)c(CC)cc2c(=O)c1-c1nc2ccccc2s1` the value was 0.488% (inactive); for `COc1cc(/C=C2/SC(=S)N(Cc3ccccc3)C2=O)cc(OC)c1O`, -23.7% (inactive); for `Cn1c(COc2ccc(Cl)cc2)nc2ccccc2c1=O`, -2.18% (inactive).
Regarding `CCSc1nc2sc3c(c2c(=O)n1-c1ccc(C)cc1)CCN(C)C3`, the “activity change, negative = inhibition” value is -9.91% (inactive).
Same read-out and setting: for `Cc1nc(C)c(C(=O)N(c2ccc(C)c(C)c2)C(C(=O)NCc2ccco2)c2ccccc2)s1` (centres undefined) the value was -5.09% (inactive); for `CCCCC(=O)NC(c1ccc(OC)c(OC)c1)c1ccc2cccnc2c1O` (centres undefined), -5.29% (inactive).
